Results as given in PubChem BioAssay AID2599 (Sanford-Burnham Center for Chemical Genomics, 2010).
Screen size: about 330,000 compounds; about 5,800 (1.8%) were called active.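 Rule for the calls: active = inhibition above about 50% at the single tested dose (limit read from the data); inactive = the rest.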 This excerpt belongs to a sample that is enriched for actives.

Each compound was assayed against Sentrin-specific protease 6 (Homo sapiens) (UniProt Q9GZR1) (assay: inhibition of human SENP6 catalytic domain – biochemical, luminescence, uHTS, primary screen (AID 2599;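 note: plate controls were DMSO wells with enzyme for no effect and DMSO wells lacking enzyme for full effect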)). Details: Recombinant SENP6 catalytic domain, aminoluciferin luminescence; at 10 µM; hits give high values.
Sequence of Sentrin-specific protease 6 (Homo sapiens) (Q9GZR1 628-1112 limits assumed): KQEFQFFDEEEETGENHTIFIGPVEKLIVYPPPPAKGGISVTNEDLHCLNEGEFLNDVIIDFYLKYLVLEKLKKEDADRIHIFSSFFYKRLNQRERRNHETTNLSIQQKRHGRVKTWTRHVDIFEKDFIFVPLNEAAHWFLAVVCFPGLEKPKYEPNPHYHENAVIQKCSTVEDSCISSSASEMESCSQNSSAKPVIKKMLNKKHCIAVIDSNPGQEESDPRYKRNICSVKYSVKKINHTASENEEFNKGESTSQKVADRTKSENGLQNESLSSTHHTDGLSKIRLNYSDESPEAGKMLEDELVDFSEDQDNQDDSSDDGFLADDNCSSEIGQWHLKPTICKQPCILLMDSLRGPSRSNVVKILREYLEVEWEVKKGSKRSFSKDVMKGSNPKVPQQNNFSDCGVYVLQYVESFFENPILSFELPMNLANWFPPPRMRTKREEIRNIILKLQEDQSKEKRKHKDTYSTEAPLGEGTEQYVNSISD
`CNC(=S)N/N=C/c1ccc(OCc2ccccc2)c(Br)c1` was tested, and the inhibition was -0.485% (inactive).
In the case of `Cc1cccc(NC(=O)Cc2ccc(Br)cc2)n1`, the inhibition is reported as 16% (inactive).
In the case of `CC1CN(S(=O)(=O)c2cccc(C(F)(F)F)c2)CN1C(=O)N1CCOCC1` (stereo unspecified), the inhibition is reported as -20.3% (inactive).
With `COc1ccc([N+](=O)[O-])cc1NC(=O)CCc1ccccc1` the inhibition was -1.66% (inactive).
`C/C(=N\NC(=O)CC(C)C)c1c(C(F)(F)F)[nH]n(-c2nc3ccccc3s2)c1=O` was tested, and the inhibition was 98% (active).
With `O=C(NCCN1CCCC(O)C1)c1cc(COc2c(F)cccc2F)on1` (stereo unspecified) the inhibition was 4.9% (inactive).
`Cc1cc2c(=O)n(C)c(SCC(=O)c3cc4ccccc4o3)nc2s1` was tested, and the inhibition was 15.6% (inactive).
For `Cc1cccc(NC(=O)c2cc(N3C(=O)CCC3=O)ccc2Cl)n1`, the inhibition was -4.72% (inactive).
In the case of `S=c1[nH]nc(-c2cc(-c3ccsc3)n[nH]2)n1-c1ccccc1`, the inhibition is reported as -13.8% (inactive).
`Nc1c(N(CCCO)C(=O)C2CCCC2)c(=O)[nH]c(=O)n1Cc1ccccc1` was tested, and the inhibition was -9.42% (inactive).
In the case of `C[C@H](NC(=O)C1CC(=O)N(c2ccc3c(c2)OCCO3)C1)C(=O)N1CCC(C(=O)O)CC1` (stereo partly specified), the inhibition is reported as -10.8% (inactive).
With `COc1ccc(COC(=O)c2n[nH]c3ccccc23)cc1F` the inhibition was -5.01% (inactive).
`C=C1c2c(Cl)ccc(O)c2C(O)=C2C(=O)[C@]3(O)C(O)=C(C(N)=O)C(=O)[C@@H](N(C)C)[C@@H]3[C@@H](O)C12` (stereo partly specified) was tested, and the inhibition was 1.61% (inactive).
For `COc1ccccc1C(=O)NNC(=O)c1ccc(NC(=O)c2ccccc2)cc1`, the inhibition was 5.14% (inactive).
With `C#CCOc1ccccc1/C=C1/C(=O)ON=C1C` the inhibition was 9.07% (inactive).
For `COc1ccc(S(=O)(=O)NCC(=O)NC2CC2)cc1OC`, the inhibition was -8.69% (inactive).
For `CC(=O)c1c(C)[nH]c(C(=O)OCC(=O)NCCC(C)C)c1C`, the inhibition was -9.8% (inactive).
For `Cc1ccc(C(=O)N/N=C/c2cccc3ccccc23)cn1`, the inhibition was -7.6% (inactive).
For `Oc1c(Br)cc(/C=N/NC(=S)NCC2CCCO2)cc1Br` (stereo unspecified), the inhibition was -26.9% (inactive).
For `O=C(NN=Cc1ccc(N2CCOCC2)cc1)c1cc2ccccc2cc1O`, the inhibition was -12.9% (inactive).
In the case of `CSCCC(NC(=O)COc1ccccc1)C(=O)Nc1ccc(C)cc1` (stereo unspecified), the inhibition is reported as -14.9% (inactive).
For `Cc1c(C(=O)NNC(=O)c2ccncc2)oc2ccccc12`, the inhibition was -3.56% (inactive).
With `C#CCOCCOCCOCCNc1nc(N2CCN(C(=O)C([C@@H](C)CC)n3cc(C(N)COC(=O)C(F)(F)F)nn3)CC2)nc(N2CCN(C(=O)[C@H](CCCCN)n3cc(C(N)CC(C)C)nn3)CC2)n1` (stereo partly specified) the inhibition was -9.82% (inactive).
In the case of `O=C(c1ccccc1)N1N=C(c2ccccc2O)CC1c1ccc(Br)cc1` (stereo unspecified), the inhibition is reported as -41.6% (inactive).
With `OC(CN=c1sc2ccccc2n1CC(O)COc1ccccc1)COc1ccccc1` (stereo unspecified) the inhibition was -0.866% (inactive).
For `CCNC(=S)N1CCN(S(=O)(=O)c2ccc(Cl)s2)CC1`, the inhibition was -2.28% (inactive).
`Cc1nonc1NC(=O)c1oc2ccccc2c1C` was tested, and the inhibition was 2.56% (inactive).
For `COc1ccc(C(=O)NCC2CCCCC2)cc1S(=O)(=O)N1CCCC1`, the inhibition was -0.795% (inactive).
In the case of `COc1ccc(S(=O)(=O)N2CCOCC2)cc1NC(=O)Cc1c(F)cccc1Cl`, the inhibition is reported as 2.93% (inactive).
In the case of `Cc1ccc(NS(=O)(=O)c2c(C)[nH]c(C)c2C(=O)N2CCCCC2)c(C)c1`, the inhibition is reported as -8.53% (inactive).
For `COc1cccc2sc(Nc3nc(C)c(C(C)=O)s3)nc12`, the inhibition was 87.8% (active).
With `Cc1cccc(OC(=O)c2sc3ncn(C)c(=O)c3c2C)c1` the inhibition was 52.6% (active).
In the case of `COC(=O)[C@]1(Cc2ccccc2)N[C@H](CN(C)S(=O)(=O)c2ccc(OC(F)(F)F)cc2)[C@@H]2C(=O)N(C)C(=O)[C@@H]21`, the inhibition is reported as 17% (inactive).
With `O=C(CSc1nn(-c2ccc(F)cc2)c(=S)s1)NC1CCS(=O)(=O)C1` (stereo unspecified) the inhibition was -6.03% (inactive).
`O=C(OC1CCOC1=O)c1ccc(-c2nc3ccccc3s2)s1` (stereo unspecified) was tested, and the inhibition was 97.8% (active).
For `O=C(Nc1ccc(N2CCOCC2)cc1)c1cccc(S(=O)(=O)N2CCOCC2)c1`, the inhibition was -0.135% (inactive).
`CCOc1ccc2nc(C(=O)N3CCCC(C)C3)sc2c1` (stereo unspecified) was tested, and the inhibition was 70.8% (active).
For `COc1ccc(C(=O)Nc2cccc(NC(=O)c3ccc(OC)cc3OC)n2)c(OC)c1`, the inhibition was -18% (inactive).
In the case of `c1ccc(CN=C2Nc3ccccc3CS2)nc1`, the inhibition is reported as 52.5% (active).
`O=C(Nc1ccc(C(=O)O)c(O)c1)c1ccccc1` was tested, and the inhibition was 83.4% (active).
`COc1ccccc1C(=O)Nc1ccc(NC(=O)c2ccco2)c(C)c1` was tested, and the inhibition was 66.3% (active).
In the case of `COc1ccc(C(=O)Nc2ccccc2C(=O)N/N=C/c2ccccc2OC)cc1`, the inhibition is reported as 66.7% (active).
With `O=C(Cn1c(=S)nc2ccccn21)N1CCc2ccccc2C1` the inhibition was -12.6% (inactive).
In the case of `Fc1ccc2nc(N3CCCCC3)sc2c1`, the inhibition is reported as 89.5% (active).
For `O=C(Nc1nnc(S(=O)(=O)N2CCOCC2)s1)c1cccc(Br)c1`, the inhibition was 21.8% (inactive).
In the case of `COc1cc(C(=O)NCC2(c3ccccc3)CCCC2)ccc1OC(C)C`, the inhibition is reported as 2.81% (inactive).
With `Cc1ccc(OCc2nc3ccccc3n2C)cc1` the inhibition was 65.3% (active).
`CCOc1ccc(CN2CCN(Cc3ccc4cc(F)ccc4n3)CC2CCO)cc1` (stereo unspecified) was tested, and the inhibition was 9.04% (inactive).
`COc1ccc(C(=O)Nc2ccc3c(c2)OCO3)cc1OC` was tested, and the inhibition was 80.8% (active).
For `Cc1cc(C(=O)NNC(=O)c2ccccc2O)c(C)o1`, the inhibition was 0.955% (inactive).
With `O=c1ccc(S(=O)(=O)N2CCCC2)cn1Cc1nc(-c2ccccc2)no1` the inhibition was -10.4% (inactive).
For `COc1cc(SC)ccc1C(=O)NNC(=O)C1COc2ccccc2O1` (stereo unspecified), the inhibition was -13.5% (inactive).
With `O=C(Nc1cccc(O)c1)c1ccc(C(=O)c2ccccc2)o1` the inhibition was 2.68% (inactive).
`O=C(Nc1ccccc1Cl)Nc1cccc2cccnc12` was tested, and the inhibition was 58.1% (active).
`CC(=O)N1C(=O)/C(=C2\SC(=S)N(NC(=O)c3ccc(O)cc3)C2=O)c2ccccc21` was tested, and the inhibition was 80.2% (active).
With `COC(=O)c1sc(NC(=O)c2ccc(OC)cc2OC)nc1C` the inhibition was 74% (active).
In the case of `Cc1cc2nc(SCCN3CCOCC3)[nH]c2cc1C`, the inhibition is reported as 1.61% (inactive).
For `CCCCN(CC)CCNC(=O)CCNC(=O)Cn1ccc2ccccc2c1=O`, the inhibition was -9.66% (inactive).
`CCOc1ccc(C(=O)Nc2cccc(SC)c2)cc1` was tested, and the inhibition was 91.4% (active).
In the case of `CCc1ccc(CN(C)C(=O)C2CCC(=O)N(Cc3cccc(OC)c3)C2)nc1` (stereo unspecified), the inhibition is reported as -7.64% (inactive).
In the case of `Cc1ccc(NC(=O)c2ccccn2)cc1S(=O)(=O)N1CCOCC1`, the inhibition is reported as -7.58% (inactive).
For `CCNC(=O)CC1C(=O)N(c2ccc(OC)cc2)C(=O)N1CCOC` (stereo unspecified), the inhibition was -17.8% (inactive).
For `CS(=O)(=O)N(CC(=O)NC1CCCC1)Cc1ccc(F)cc1`, the inhibition was -6.07% (inactive).
For `CCCCCCCCCOC1OC(CO)C(O)C(O)C1NC(C)=O` (stereo unspecified), the inhibition was -4.5% (inactive).
For `O=C(O)c1ccc2c(c1)C(=O)N(NC(=O)c1ccc(O)cc1)C2=O`, the inhibition was -2.08% (inactive).
In the case of `O=C(O)CS/C(=C\c1ccc(F)cc1)c1nc2ccccc2s1`, the inhibition is reported as -11.1% (inactive).
With `COc1ccc(Br)cc1C(=O)NC(=S)Nc1cc(-c2nc3ccccc3[nH]2)ccc1C` the inhibition was 6.04% (inactive).
For `COc1ccccc1N1CCN(S(=O)(=O)CCNC(=O)c2ccc(OC(C)C)cc2)CC1`, the inhibition was -8.31% (inactive).
For `CC(C)CNC(=O)c1cc(-c2ccc(Br)cc2)on1`, the inhibition was -1.36% (inactive).
`CC[C@]1(c2ccccc2OC)C(=O)N(C(=O)OC)N1C(=O)OC` was tested, and the inhibition was 0.734% (inactive).
`O=C(Nc1nnc(C2CC2)s1)c1cc(Cl)sc1Cl` was tested, and the inhibition was 4.15% (inactive).
In the case of `O=C(NCc1cccnc1)c1cccc(-c2cc3ccccc3oc2=O)c1`, the inhibition is reported as -7.83% (inactive).
`O=C(NC(=S)N1CCc2ccccc21)c1ccco1` was tested, and the inhibition was 7.02% (inactive).
`COc1cc(/C=C(\C#N)c2nc3c(s2)CC(C)CC3)ccc1O` (stereo unspecified) was tested, and the inhibition was 8.39% (inactive).
In the case of `CC(=O)N(c1ccc2oc(=O)sc2c1)S(=O)(=O)c1ccc(C)cc1`, the inhibition is reported as 15.9% (inactive).
`COc1ccc(OC)c2sc(NC(=O)C3COc4ccccc4O3)nc12` (stereo unspecified) was tested, and the inhibition was -3.77% (inactive).
`COc1ccc(S(=O)(=O)N2CCC(C(=O)NCCC(=O)NCc3cccc(OC)c3)CC2)cc1` was tested, and the inhibition was 0.176% (inactive).
In the case of `O=C(O)c1ccc2c3c(cccc13)C(=O)N(OS(=O)(=O)c1ccccc1)C2=O`, the inhibition is reported as 60.3% (active).
In the case of `O=C(N/N=C\c1cc(Br)c(Br)o1)C1COc2ccccc2O1` (stereo unspecified), the inhibition is reported as -7.15% (inactive).
In the case of `Cc1ccc(NS(=O)(=O)c2cccs2)cc1S(=O)(=O)N1CCCCCC1`, the inhibition is reported as -3.66% (inactive).
In the case of `CCOC(=O)c1cnc(COc2ccccc2Cl)[nH]c1=O`, the inhibition is reported as -27.6% (inactive).
`CCc1ccc(-c2cc(C(=O)NCc3ccco3)c3ccccc3n2)s1` was tested, and the inhibition was -10.2% (inactive).
For `COc1cccc(-c2nc3cc(C)ccc3o2)c1`, the inhibition was 97.8% (active).
`CCN(CC)S(=O)(=O)c1ccc(N2CC(C(=O)NCc3cccnc3)CC2=O)cc1` (stereo unspecified) was tested, and the inhibition was -2.04% (inactive).
For `O=C(O)CC(c1ccccc1F)N1Cc2ccccc2C1=O` (stereo unspecified), the inhibition was -11.5% (inactive).
`CC(=O)Nc1ccc(S(=O)(=O)Nc2nc3n(n2)C(c2ccccc2)CC(=O)N3)cc1` (stereo unspecified) was tested, and the inhibition was -18.6% (inactive).
In the case of `CCCOc1ccc(N2C(=O)CC(N(CCc3ccc(S(N)(=O)=O)cc3)C(C)=O)C2=O)cc1` (stereo unspecified), the inhibition is reported as -12.7% (inactive).
`CC(=O)c1sc(NC(=O)c2ccc(C)cc2)nc1C` was tested, and the inhibition was 62% (active).
In the case of `O=C(CSc1nc2[nH]ncc2c(=O)[nH]1)Nc1ccc(F)cc1`, the inhibition is reported as -4.08% (inactive).
With `Cc1nc(N)c(Br)c(C)c1Br` the inhibition was 0% (inactive).
For `CS(=O)(=O)c1ccc2nc(NC(=O)c3ccc(Cl)nc3)sc2c1`, the inhibition was 0.381% (inactive).
In the case of `CCCN1CC=C2C(C#N)=C(N)C(C#N)(C#N)C(c3cc(OC)ccc3OC)C2C1` (stereo unspecified), the inhibition is reported as 0.193% (inactive).
With `COc1cc(/C=C(\C#N)c2nc3ccccc3[nH]2)ccc1O` the inhibition was 92.4% (active).
For `Brc1ccc(-c2noc(-c3ccccc3)n2)o1`, the inhibition was -29.7% (inactive).
With `O=S(=O)(c1ccc(Br)cc1)N1CCC(c2nc3ccccc3[nH]2)CC1` the inhibition was -3.25% (inactive).
With `C=CCOc1ccc(/C=N/NC(=O)C(C)Sc2ccccn2)cc1OCC` (stereo unspecified) the inhibition was -0.571% (inactive).
